Test results taken from PubChem BioAssay AID1159580 (chemical genetic matrix, 2015).
Screen size: about 5,500 compounds; about 2,000 (36%) were called active. Inconclusive results (about 18%) are left out. Rule as the data show it: active = normalized growth mostly below about 0.91 (no sharp cut-off); inconclusive = no clear call, values can overlap the other calls; inactive = mostly above about 0.92. This is one part of the list.

Experiment: chemical genetic growth profiling, strain panel (AID 1159580);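 also: tested at 20 µM; growth read once vehicle control cultures reached saturation at 30 °C; 1 = growth at the plate median or of vehicle wells; lower values mean less growth of the strain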
Conditions: growth OD

Measured: normalized growth

CN[C@@H]1[C@H](O)[C@H](NC)[C@H]2O[C@@]3(O)C(=O)C[C@@H](C)O[C@H]3O[C@@H]2[C@H]1O
inactive: S. cerevisiae deletion strains, locus YJR075W, strain HOC1, hits give low values 1.01 | S. cerevisiae deletion strains, locus YKL009W, strain mrt4, hits give low values 1.02 | S. cerevisiae deletion strains, locus YKL068W, hits give low values 1.01 | S. cerevisiae deletion strains, locus YKL085W, strain MDH1 (second series), hits give low values 1.01 | S. cerevisiae deletion strains, locus YKL085W, strain MDH1, hits give low values 1.01 | S. cerevisiae deletion strains, locus YKL160W, strain elf1, hits give low values 1.01 | S. cerevisiae deletion strains, locus YKL190W, strain CNB1, hits give low values 1 | S. cerevisiae deletion strains, locus YKR001C, strain vps1, hits give low values 1.02 | S. cerevisiae deletion strains, locus YKR026C, strain gcn3, hits give low values 1.01 | S. cerevisiae deletion strains, locus YKR091W, strain srl3, hits give low values 1 | S. cerevisiae deletion strains, locus YLL001W, strain dnm1, hits give low values 1.02 | S. cerevisiae deletion strains, locus YLL026W, hits give low values 1 | S. cerevisiae deletion strains, locus YLL041C, strain sdh2, hits give low values 0.999 | S. cerevisiae deletion strains, locus YLR027C, strain aat2, hits give low values 1.01 | S. cerevisiae deletion strains, locus YLR039C, strain RIC1, hits give low values 1.05 | S. cerevisiae deletion strains, locus YLR058C, strain SHM2, hits give low values 1.01 | S. cerevisiae deletion strains, locus YLR102C, strain apc9, hits give low values 1.02 | S. cerevisiae deletion strains, locus YLR113W, strain HOG1, hits give low values 0.967 | S. cerevisiae deletion strains, locus YLR221C, strain rsa3, hits give low values 0.981 | S. cerevisiae deletion strains, locus YLR258W, strain gsy2, hits give low values 0.999 | S. cerevisiae deletion strains, locus YLR262C, strain YPT6 (second series), hits give low values 1.05 | S. cerevisiae deletion strains, locus YLR262C, strain YPT6, hits give low values 1.06 | S. cerevisiae deletion strains, locus YLR268W, strain sec22, hits give low values 1.04 | S. cerevisiae deletion strains, locus YLR320W, strain mms22, hits give low values 0.974 | S. cerevisiae deletion strains, locus YLR330W, strain CHS5, hits give low values 1.01 | S. cerevisiae deletion strains, locus YLR342W, strain FKS1 (second series), hits give low values 1 | S. cerevisiae deletion strains, locus YLR342W, strain FKS1, hits give low values 1.02 | S. cerevisiae deletion strains, locus YLR357W, strain rsc2, hits give low values 1 | S. cerevisiae deletion strains, locus YLR370C, strain arc18, hits give low values 0.995 | S. cerevisiae deletion strains, locus YLR371W, strain rom2, hits give low values 1.02 | S. cerevisiae deletion strains, locus YLR384C, strain iki3, hits give low values 1.01 | S. cerevisiae deletion strains, locus YLR418C, strain cdc73, hits give low values 1.03 | S. cerevisiae deletion strains, locus YML016C, strain PPZ1, hits give low values 1.01 | S. cerevisiae deletion strains, locus YML032C, strain rad52, hits give low values 1.04 | S. cerevisiae deletion strains, locus YML120C, strain ndi1, hits give low values 1 | S. cerevisiae deletion strains, locus YML124C, strain tub3, hits give low values 1.02 | S. cerevisiae deletion strains, locus YMR058W, strain fet3, hits give low values 1.01 | S. cerevisiae deletion strains, locus YMR078C, strain ctf18, hits give low values 1.02 | S. cerevisiae deletion strains, locus YMR125W, strain sto1, hits give low values 0.99 | S. cerevisiae deletion strains, locus YMR129W, hits give low values 0.999 | S. cerevisiae deletion strains, locus YMR205C, strain PFK2, hits give low values 1 | S. cerevisiae deletion strains, locus YMR223W, strain ubp8, hits give low values 1.01 | S. cerevisiae deletion strains, locus YMR231W, strain pep5, hits give low values 1 | S. cerevisiae deletion strains, locus YMR263W, strain SAP30, hits give low values 1.01 | S. cerevisiae deletion strains, locus YMR307W, strain GAS1, hits give low values 1.03 | S. cerevisiae deletion strains, locus YNL067W, strain RPL9B, hits give low values 1.02 | S. cerevisiae deletion strains, locus YNL071W, strain lat1, hits give low values 0.996 | S. cerevisiae deletion strains, locus YNL128W, strain TEP1, hits give low values 1.02 | S. cerevisiae deletion strains, locus YNL153C, strain GIM3, hits give low values 1 | S. cerevisiae deletion strains, locus YNL183C, strain NPR1, hits give low values 0.94 | S. cerevisiae deletion strains, locus YNL209W, strain ssb2, hits give low values 0.999 | S. cerevisiae deletion strains, locus YNL233W, strain BNI4, hits give low values 1.02 | S. cerevisiae deletion strains, locus YNL248C, strain rpa49, hits give low values 0.954 | S. cerevisiae deletion strains, locus YNL250W, strain rad50, hits give low values 1.02 | S. cerevisiae deletion strains, locus YNL271C, strain bni1, hits give low values 1.01 | S. cerevisiae deletion strains, locus YNL298W, strain CLA4, hits give low values 1.03 | S. cerevisiae deletion strains, locus YNL307C, strain MCK1, hits give low values 1.03 | S. cerevisiae deletion strains, locus YNL322C, strain KRE1 (second series), hits give low values 1 | S. cerevisiae deletion strains, locus YNL322C, strain KRE1, hits give low values 1.01 | S. cerevisiae deletion strains, locus YNR049C, strain mso1, hits give low values 1.01 | S. cerevisiae deletion strains, locus YNR052C, strain pop2, hits give low values 1.02 | S. cerevisiae deletion strains, locus YOL006C, strain TOP1, hits give low values 1.08 | S. cerevisiae deletion strains, locus YOL012C, strain htz1 0.978 | S. cerevisiae deletion strains, locus YOL147C, strain pex11, hits give low values 1.02 | S. cerevisiae deletion strains, locus YOR001W, strain rrp6, hits give low values 1.02 | S. cerevisiae deletion strains, locus YOR061W, strain CKA2, hits give low values 1.02 | S. cerevisiae deletion strains, locus YOR069W, strain VPS5, hits give low values 1.01 | S. cerevisiae deletion strains, locus YOR070C, strain gyp1, hits give low values 1 | S. cerevisiae deletion strains, locus YOR080W, strain dia2, hits give low values 1.01 | S. cerevisiae deletion strains, locus YOR083W, strain WHI5, hits give low values 0.982 | S. cerevisiae deletion strains, locus YOR106W, strain vam3, hits give low values 1.02 | S. cerevisiae deletion strains, locus YOR136W, strain idh2, hits give low values 1.02 | S. cerevisiae deletion strains, locus YOR144C, strain elg1, hits give low values 1.02 | S. cerevisiae deletion strains, locus YOR184W, strain ser1, hits give low values 1.03 | S. cerevisiae deletion strains, locus YOR231W, strain MKK1, hits give low values 0.953 | S. cerevisiae deletion strains, locus YOR265W, strain rbl2, hits give low values 1.01 | S. cerevisiae deletion strains, locus YOR270C, strain vph1, hits give low values 1.01 | S. cerevisiae deletion strains, locus YOR290C, strain snf2, hits give low values 0.978 | S. cerevisiae deletion strains, locus YOR316C, strain cot1, hits give low values 1.01 | S. cerevisiae deletion strains, locus YPL051W, strain arl3, hits give low values 1.01 | S. cerevisiae deletion strains, locus YPL055C, strain LGE1, hits give low values 1.02 | S. cerevisiae deletion strains, locus YPL078C, strain atp4, hits give low values 1.02 | S. cerevisiae deletion strains, locus YPL106C, strain sse1, hits give low values 0.991 | S. cerevisiae deletion strains, locus YPL240C, strain hsp82, hits give low values 0.995 | S. cerevisiae deletion strains, locus YPL241C, strain CIN2, hits give low values 1.01 | S. cerevisiae deletion strains, locus YPL256C, strain CLN2, hits give low values 0.962 | S. cerevisiae deletion strains, locus YPR119W, strain clb2, hits give low values 1.02 | S. cerevisiae deletion strains, locus YPR141C, strain kar3, hits give low values 1.02 | S. cerevisiae deletion strains, locus YPR163C, strain tif3, hits give low values 1.02 | S. cerevisiae deletion strains, locus YPR167C, strain met16, hits give low values 1.03 | S. cerevisiae deletion strains, strain wtn01, hits give low values 1.03 | S. cerevisiae strains, strain wild type, hits give low values 1.01
